PrPC surface inh: inhibitors of human cell surface prion protein PrPC, primary screen, cell-based, TR-FRET; inhibition, % at 13.8 µM; 0.43% of 370,000 active; TR-FRET read-out; Major prion protein (Homo sapiens), P04156; in the data active means inhibition above about 24%; further: 0% = median of the test wells and 100% = reference compound wells
FadD28 FP inh: inhibitors of FadD28 bisubstrate probe binding, primary screen, biochemical, fluorescence polarization, single point; inhibition, % at 12.5 µM; 0.22% of 360,000 active; AID 588549, 2011; in the data active means inhibition above about 8.5%, passing the limit was not always enough
Vc quorum ag: inducers of Vibrio cholerae quorum light production without autoinducers, primary screen, BH1578 luxS cqsA deficient, single point; V. cholerae BH1578 lux reporter, luminescence, 6 h; activation, % at 18.7 µM; 0.16% of 350,000 active; in the data active means activation mostly above about 9.7%, no sharp cut-off
PrP 5UTR inh: inhibition of PrP 5' UTR reporter expression; 0.35% of 340,000 active; cell-based PrP 5' UTR mRNA reporter, plate reader; inhibition, % (test concentration not listed); in the data active means inhibition above about 52%; further: 0 = median of the neutral control wells
SSB-PriA inh: inhibitors of Klebsiella pneumoniae PriA binding to SSB C-terminal tail, primary screen, biochemical, AlphaScreen; AID 1272365, 2023; PriA–SSB C-terminal tail interaction (Klebsiella pneumoniae); AlphaScreen SSBct-PriA binding, biotinylated peptide; inhibition, % at 33 µM; 0.6% of 430,000 active; in the data active means inhibition mostly above about 37%, no sharp cut-off; inactive means mostly below about 20%;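 further: plate controls were negative control peptide for no effect and reference peptide for full effect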
* = called active by the depositor; i = inactive; ? = inconclusive; . = not tested or not shown; ! = a repeat was not active. In the library only some 1.4% were active in any assay of this set; here they are far more common.

SMILES	PrPC surface inh	FadD28 FP inh	Vc quorum ag	PrP 5UTR inh	SSB-PriA inh
CC(C)C(=O)N1CCN(c2ccc([N+](=O)[O-])c(NC(C)c3ccccc3)c2)CC1 (stereo unspecified)	-15	-6	i	-11	49*
CCNc1nc(NCC)nc(C(=O)NN)n1	7	-2	-1	4	83*
CN(C)c1ccc(N=Nc2ccc(S(=O)(=O)O)cc2)c2ccccc12	-59	14*	0	-32	46
CC(=NCCCN(C)C)C1=C(O)c2ccccc2C1=O	-10	-2	17*	-6	-2
CSc1nsc2nc(=O)c(/C=C3\C=Nc4ccccc43)c(N)n12	2	14*	-1	-17	.
CCOC(=O)c1ccccc1NC(=O)CSc1nccn1Cc1ccc2c(c1)OCO2	.	.	.	.	43*
CN(C)CCCN(C(=O)c1ccc(S(=O)(=O)N(C)C)cc1)c1nc2cc3c(cc2s1)OCO3	1	-5	0	-34	0
O=C(COc1ccccc1)Nc1nnc(S(=O)(=O)N2CCCCCC2)s1	-6	0	0	-1	95*
Cn1nc(-c2ccc(F)cc2)cc1C(=O)N(Cc1cnc2ccccn12)C1CC1	.	.	.	.	15
COc1ccc(-c2nc3ccccn3c2NCc2ccc3c(c2)OCO3)cc1	-7	1	i	-32	37
O=S(=O)(c1ccccc1)C1CC2CCC(C1)N2S(=O)(=O)C1CC1 (stereo unspecified)	.	.	.	.	91*
Cc1ccc(S(=O)(=O)c2nc(-c3cccs3)oc2N2CC(C)OC(C)C2)cc1 (stereo unspecified)	.	.	.	.	18
Cc1cc(C)cc(-n2ccnc2SCC(=O)Nc2ccc(F)cc2F)c1	.	.	.	.	47*
N#Cc1nc(-c2cccs2)oc1N1CCN(Cc2ccccc2)CC1	-2	0	i	0	41*
O=C(NC1CCCCC1)N(Cc1nc2ccccc2c(=O)[nH]1)C1CCCCC1	4	1	.	-1	-1
CCc1sc(C(=O)Nc2nc(-c3ccccn3)cs2)cc1C	.	-5	i	19	13
CCN(CC)c1ccc2nc3ccccc3[n+](CC)c2c1	.	-1	1	-3	42*
COC(=O)CCCSc1nccn1-c1ccccc1	4	-1	1	-24	13
CCNc1sc(C(=O)c2cccs2)c(N)c1-c1nc2ccccc2s1	-12	-1	3	-15	55*
Cc1cc2nc3ccc(=[N+](C)C)cc-3sc2cc1N	.	1	0	-22	83*
CC(=O)Nc1ccc(C=NNc2ccc(S(=O)(=O)Nc3ccccc3C(=O)O)cc2[N+](=O)[O-])cc1	-32	28*	i	-5	38
CCOC(=O)N1CCN(S(=O)(=O)c2ccc(C(=O)Nc3sccc3C#N)cc2)CC1	.	.	.	.	3
O=C1NN(c2ccc(Cl)c(Cl)c2)C(=O)/C1=C/c1ccc(-c2ccccc2C(=O)O)o1	-1	13*	-1	-4	-3
c1ccc(-c2nnc(-c3ccccn3)c(-c3ccccn3)n2)nc1	-16	0	i	.	13
O=C(NCCCn1ccc2cccnc21)c1cc(-c2ccco2)on1	.	.	.	.	-6
SMILES	PrPC surface inh	FadD28 FP inh	Vc quorum ag	PrP 5UTR inh	SSB-PriA inh
Cc1cc(C)c(S(=O)(=O)NCCC(O)C2CC2)cc1C (stereo unspecified)	.	.	.	.	2
NC(=O)c1ccccc1OCC#CCNC(=O)Cc1ccc(F)cc1	.	.	.	.	-5
O=C(O)c1ccc2c(n1)NCCC2	.	.	.	.	94*
CSc1ccccc1NC(=O)C1CN(C(C)=O)C1	.	.	.	.	-9
CCOc1ccc(N/C=C/C(=O)c2ccc(C)cc2)c([N+](=O)[O-])c1	1	-3	i	-72	.
Oc1ccc(Br)c2cccnc12	.	.	.	.	52
COc1ccc(C2CC(=O)Oc3cc(C)cc(C)c32)cc1 (stereo unspecified)	-9	-2	i	-17	-17
Cc1cc(C)c(S(=O)(=O)NCCc2ccc3c(c2)CCCN3C)cc1C	.	.	.	.	40*
COc1ccc(C(N)=NOC(=O)c2ccc([N+](=O)[O-])c(C)c2)cc1OC	.	.	.	.	4
Cc1ccc(-c2csc(-c3nnn(-c4ccccc4)c3C)n2)cc1	.	.	.	.	-10
O=[N+]([O-])c1cc(Cl)cc(/C=N/NC(=S)Nc2ccc(S(=O)(=O)N3CCOCC3)cc2)c1O	-7	18*	-2	-15	.
Cc1ccccc1C(=O)NC(=S)Nc1ccccc1N1CCCC1	8	-3	0	-13	39*
COc1cc(/C=C2\SC(=S)N(NC(=O)c3ccncc3)C2=O)ccc1O	-20	-6	0	-18	-6
Cc1ccc(CSCCNC(=O)c2ccc(N(C)S(=O)(=O)c3ccccc3)cc2)cc1	1	8.8*	0	1	-16
CN1CCN(C(=S)c2cn(CCOc3ccccc3F)c3ccccc23)CC1	-7	-3	0	-16	39*
CCn1c(=O)c(C(=O)CN2c3ccccc3CC2C)c(N)n(Cc2ccccc2)c1=O (stereo unspecified)	-4	0	0	1	39*
COc1ccccc1-c1nc2n(n1)C(c1ccccc1Cl)C(C(N)=O)=C(C)N2 (stereo unspecified)	-5	-1	0	-4	-3
CCc1c(O)nc(SCC(=O)Nc2nc3ccccc3s2)n(-c2ccccc2)c1=O	9	14*	i	-21	-3
COc1ccc(NC(=O)CSc2ccc(-c3ccccn3)nn2)cc1OC	-6	-3	0	-50	72*
CC(C)C(=O)NCCc1ccc(N(C)C)cc1	.	.	.	.	-3
COc1ccc(S(=O)(=O)CC(=O)Nc2nc(-c3ccccn3)cs2)cc1	.	.	.	.	88*
COc1ccccc1NS(=O)(=O)c1cccc(-n2c(O)c(C=Nc3ccccc3C(=O)O)c3ccccc3c2=O)c1	4	20*	0	-13	7
Nc1cc(N)cc(-c2nc3ccccc3[nH]2)c1	-5	?	0	-21	45*
O=C(N/N=C/c1cc(Br)c(Br)o1)C1COc2ccccc2O1 (stereo unspecified)	.	.	.	.	i
COc1ccc(C2=CC3=C(Br)C(=O)C(C)(OC(=O)c4ccco4)C(=O)C3=CO2)cc1 (stereo unspecified)	.	10*	-1	-14	0
Cc1ccc(Cl)cc1S(=O)(=O)NCC(c1ccc2c(c1)CCN2C)N1CCOCC1 (stereo unspecified)	.	.	.	.	18
Cc1cccn2c(=O)c(C=NO)c(N3CCCCC3)nc12	.	.	.	.	-1
